Data: PubChem BioAssay AID1851 (National Center for Advancing Translational Sciences (NCATS), 2009)
Among all 16,000 compounds or so, about 4,000 (25%) were called active. About 26% were inconclusive and are not listed. These entries were drawn from the full list. Unmarked numbers belong to inactive results. Calls follow the shape of the dose curve; as a rule, active = well fitted curve in the direction sought with a large enough effect; inconclusive = small, poorly fitted or top-dose-only effect, or effect the other way; inactive = no such curve, though single readings can be large or run the other way.

Each compound was assayed against Cytochrome P450 2C9 (Homo sapiens) (UniProt P11712) (assay: Cytochrome panel assay with activity outcomes). Settings: recombinant CYP, pro-luciferin dealkylation, luminescence, p450-cyp2c9; series mostly up to 57.1 µM; activity, negative = inhibition: at the top concentration.
Chain of Cytochrome P450 2C9 (Homo sapiens) (P11712 whole entry, looked up): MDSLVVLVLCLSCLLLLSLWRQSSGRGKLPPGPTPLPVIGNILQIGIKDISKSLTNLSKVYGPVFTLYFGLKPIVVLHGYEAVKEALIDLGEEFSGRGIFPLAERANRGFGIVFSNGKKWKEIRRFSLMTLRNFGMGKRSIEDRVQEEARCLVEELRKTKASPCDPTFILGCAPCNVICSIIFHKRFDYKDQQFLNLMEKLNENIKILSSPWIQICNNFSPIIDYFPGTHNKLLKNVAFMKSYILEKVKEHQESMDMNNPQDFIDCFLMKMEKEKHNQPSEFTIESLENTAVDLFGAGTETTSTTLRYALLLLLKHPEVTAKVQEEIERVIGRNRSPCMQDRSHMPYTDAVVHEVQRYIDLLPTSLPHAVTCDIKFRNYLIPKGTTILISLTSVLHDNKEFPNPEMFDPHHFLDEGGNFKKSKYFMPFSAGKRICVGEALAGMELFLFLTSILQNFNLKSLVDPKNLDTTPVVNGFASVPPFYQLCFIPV
% is scaled to controls: 0 for no effect and ±100 for the full control effect.

SMILES | activity, negative = inhibition | AC50
c1ccc2oc(C3=NCCN3)cc2c1 | 6.13% | 
COc1ccc(CCNC(=O)Cn2cnc3c2c(=O)n(C)c(=O)n3C)cc1OC | -21% | 
COc1ccc(-c2nc3cnc(N4CCN(C)CC4)nc3n(Cc3ccc(F)cc3)c2=O)cc1 | 18.1% | 
O=C1C2C3C=CC(C2C(=O)N1CN1CCOCC1)C1C2C(=O)N(CN4CCOCC4)C(=O)C2C31 (configuration not stated) | -4.42% [at 11.4 µM] | 
CC(=O)OC[C@@H]1O[C@H](CCO/N=C\[C@@H](C)[C@H](OCc2ccccc2)C(C)C)C=C[C@@H]1OC(C)=O | -15.4% [at 11.4 µM] | 
O=C(CSc1nc2ccccc2[nH]1)NCCN1CCCCC1 | -28.8% | 
C#CCSc1n[nH]c(-c2ccco2)n1 | 0.366% [at 11.4 µM] | 
Clc1ccccc1C(Nc1ncccn1)Nc1ncccn1 | 4.43% [at 11.4 µM] | 
CC(=O)NCCNc1nc(-c2ccccc2C(F)(F)F)nc2ccccc12 | 5.47% [at 2.29 µM] | 
O=c1[nH]c(=O)n([C@@H]2C[C@H](O)[C@H](CO)O2)cc1C(F)(F)F | 3.12% [at 25.6 µM] | 
Cc1noc(C)c1C(=O)N1CCC[C@@]2(CCN(C(=O)Nc3cccc(F)c3)C2)C1 | -5.02% | 
CC1=CC(=O)C=CC1(C)C(Cl)(Cl)Cl (configuration not stated) | -19.5% | 
C[C@H]1CN(CCO)CCN1c1ccccc1 | -1.76% [at 11.4 µM] | 
CO/N=C(\C(=O)N[C@@H]1C(=O)N2C(C(=O)O)=C(COC(C)=O)CS[C@@H]12)c1csc(N)n1 |  | inactive
CCOC(=O)c1cccc2c1-c1ccccc1/C2=N/O |  | 8.91 µM (active)
COc1cccc(Nc2ncc3ncc(=O)n(CCC#N)c3n2)c1 | -9.1% | 
CN(C)CCn1c(C(=O)O)cc2ccccc21 | -16.7% | 
NC(N)=NC(N)=Nc1c(F)c(F)c(F)c(F)c1F | 0.138% [at 11.4 µM] | 
COc1ccc2c(C)cc(N3CCOCC3)nc2c1 | 11.4% | 
CCOc1ccc(NC(=S)N(Cc2ccc(N(C)C)cc2)Cc2ccco2)cc1 |  | 1 µM (active)
CSc1nc(C)cc(Nc2ccc(O)c(CN3CCOCC3)c2)n1 | -8.69% [at 11.4 µM] | 
Brc1ccc2ncnc(Nc3cccc4ccccc34)c2c1 |  | 2.51 µM (active)
CC(CCC(=O)O)(c1cc(Br)c(O)c(Br)c1)c1cc(Br)c(O)c(Br)c1 |  | 3.16 µM (active)
CC(C)c1ccc2nc3sc(C(=O)N4CCc5ccccc5C4)c(N)c3cc2c1 |  | 4.47 µM (active)

SMILES | activity, negative = inhibition | AC50
CN1CCCC[C@@H]1CCN1CCCCC1 | -2.28% [at 11.4 µM] | 
CSc1nc(Oc2ccc(=O)[nH]n2)nc(N(C)C)n1 | 5.69% | 
O=C(NCCc1ccccc1)C(=O)NCC1(c2ccccc2)CCCC1 | -15.3% | 
CCn1c2ccc(Cl)cc2c2nc3ccccc3nc21 |  | 10 µM (active)
Cc1[nH]c(N)nc(=S)c1CCCNc1ccccc1 | -9.42% [at 11.4 µM] | 
c1ccc2c(NC3CCNCC3)nc(-c3ccoc3)nc2c1 | -0.161% [at 2.29 µM] | 
CC(Oc1ccc(-c2ccccc2)c(F)c1)c1ccn(S(=O)(=O)c2ccc(Cl)cc2)n1 (configuration not stated) |  | 7.08 µM (active)
O=C(Cn1cc(C(F)(F)F)ccc1=O)N1CCN(S(=O)(=O)c2ccccc2)CC1 | -4.35% | 
O=C(Nc1nnc(SCc2ccc(Cl)cc2Cl)s1)C1COc2ccccc2O1 (configuration not stated) |  | 7.08 µM (active)
COc1ccc([C@H](O)c2ccccn2)cc1 | -12.5% [at 11.4 µM] | 
CCCc1nnc(NC(=O)CCC(=O)N2CCN(c3ccccn3)CC2)s1 | -20.6% | 
COC(=O)[C@@]1(Cc2ccc(F)cc2)[C@H]2c3cc(C(=O)N4CCCC4)n(Cc4ccccn4)c3C[C@H]2CN1C(=O)c1ccccc1 |  | 2 µM (active)
NC1=N[C@H](c2ccc(Cl)cc2)N(c2ccc(S(=O)(=O)Nc3ncccn3)cc2)C(N)=N1 | 14.6% [at 11.4 µM] | 
COc1ccc2[nH]cc(CCNc3cc(-c4ccccc4C)ncn3)c2c1 | -17.1% [at 2.29 µM] | 
Cc1cccc(NC(=S)NC(=O)c2cccs2)n1 |  | 10 µM (active)
CCNc1nc(Sc2ccc(C)cc2)cc(C(F)(F)F)n1 |  | 25.1 µM (active)
COc1ccc2[nH]cc(CCNc3ncncc3-c3ccc(C(=O)N(C)C)cc3)c2c1 |  | 0.398 µM (active)
CCOc1ccc(Cl)cc1CNCCNCCO | -13.4% | 
O=c1c2ccccc2c(-c2ccccc2)nn1Cc1ccc(Cl)cc1 |  | 8.91 µM (active)
CC[N+](CC)(CC(=O)Nc1c(C)cccc1C)Cc1ccccc1 | -17.2% [at 25.6 µM] | 
O=C(c1cnc(N2CCN(c3ncccn3)CC2)c2ccccc12)N1CCN(c2ncccn2)CC1 |  | 6.31 µM (active)
CSc1nc(O)c(Cc2ccccc2)c(=O)[nH]1 | -25.9% | 
CC(C)=CCc1c2c(c3occ(-c4ccc(O)c(O)c4)c(=O)c3c1O)C=CC(C)(C)O2 |  | 3.16 µM (active)
